# Reference: PubChem BioAssay AID1347120 (National Center for Advancing Translational Sciences (NCATS), 2019)
# Out of some 390,000 compounds screened, about 930 (0.24%) were called active. Not shown: some 5% with an inconclusive outcome. This is one part of a sample in which actives are shown more often than they occur. Calls follow the shape of the dose curve; as a rule, active = well fitted activation curve with a large enough effect; inconclusive = small, poorly fitted or top-dose-only effect; inactive = no such curve, though single readings can be large or run the other way.
# Experiment: qHTS for Suppressors of FUS Proteinopathy: Primary screen using FUS-linked yeast assay; also: nearly all actives have a fitted effect of over 55% in size;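 as to growth rescue (activation): plate controls were DMSO vehicle for no effect and reference control for full effect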
# Details: S. cerevisiae FUS-expressing, OD600, 24 h; Potency: growth rescue; series mostly up to 76.6 µM; growth rescue (activation): at the top concentration
# Source text: Several widespread neurodegenerative diseases, including Alzheimer disease, Huntington disease, Frontotemporal Lobar Degeneration (FTLD) and Amyotrophic Lateral Sclerosis (ALS), share a common pathological feature, namely accumulation of specific protein aggregates in diseased tissue. These diseases which is associated with protein misfolding (proteinopathies) have become increasingly problematic as the population ages and life expectancies are extended. Most proteinopathies are currently incurable, a situation confounded by the fact that the basis of neurodegeneration is generally poorly understood. There exists urgent and significant need to find therapeutics that can inhibit the toxicity associated with protein aggregation. A novel approach to understand the underlying mechanisms of neurodegenerative diseases has recently emerged in which the disease conditions are modeled in the yeast (Saccharomyces cerevisiae), a tractable eukaryotic organism with conserved protein quality control mechanisms. Yeast offers quick and reliable genetic manipulations and can be easily tailored to high-throughput screening (HTS).
# For this project, a yeast model of the FUS proteinopathies (a spectrum of neurodegenerative diseases that include ALS and a subtype of FTLD) was generated and employed. The cytoplasmic accumulation of the DNA/RNA-binding protein FUS (also known as TLS) is causative to both familial and sporadic forms of ALS and FTLD. This yeast model recapitulates neuronal pathology by showing severe cytotoxicity associated with cytoplasmic accumulation of FUS aggregates and a specific interaction between FUS and TDP-43, another ALS-associated protein. […] Specifically, the cellular accumulation of misfolded FUS that disrupts RNA homeostasis in both yeast and higher eukaryotes. This model was validated to be suitable for quantitative HTS (qHTS) use for finding genetic or chemical factors that restore growth. […] Identified compounds that inhibits FUS-yeast toxicity is flagged, re-acquired, and validated for further investigation and optimization.
# NIH Chemical Genomics Center [NCGC]
# NIH Molecular Libraries Probe Production Centers Network [MLPCN]
# Assay Submitter (PI): Frank Shewmaker PhD, Uniformed Services University of the Health Sciences
# Compound CP55940 was used as the positive control. Column 1 was treated with CP55940 titration from 92uM (final concentration, 1:2 dilution), while Column 2 was treated with top dose 92uM. Columns 3 and 4 were treated with DMSO only as negative control to assess background and noise signal.
# Four hundred fifty microliter of cultured yeast (in 20mL rich medium) provided by Dr. Shewmaker lab was incubated at 30C at 99% humidity for 3hr. The culture was then spun down at 4000rpm for 5min and the cell pellet was resuspended in 2mL of Sdmin Media + ALU(330) + 2.5% Raffinose. One hundred microliter of the suspension was added to 900uL of water and OD of the solution was obtained. Twenty mL of responding medium (provided by Shewmaker lab) + 2.5% raffinose was added to ensure cell density of 0.1; the solution was incubated overnight. Working cell solution (FUS-yeast in Sdmi + Sdmi + 1X ALU + 2% galactose media) was prepared (final OD at 0.005) and 3uL was dispensed in a 1536-well Aurora high based clear bottom assay plates. Controls and library compounds (at various final concentrations from 40uM to 0.32uM) were added using a 1536-well pin array using the Kalypsys pin-tool. The plates were then incubated for 24hrs in a cell-culture incubator (30C; 99% humidity). Absorbance at 600nm was then read using the PerkinElmer ViewLux plate reader.
# Potency is read from the fitted curve at half-maximal effect.
SMILES,growth rescue (activation),Potency
CSc1ccccc1NC(=O)CCS(=O)(=O)c1nc(-c2cccs2)cc(C(F)(F)F)n1,-9.46% (inactive),–
CCN1CCN(c2cc(C)c3cc(NC(=O)c4cc(Cl)ccc4OC)ccc3n2)CC1,10.2% (inactive),–
O=C(CSc1nc2nccnc2c(=O)n1CCc1c[nH]c2ccccc12)Nc1ccccc1F,-9.63% (inactive),–
CCN(CC)c1nn2c(=O)c(C(=O)NCCc3ccccc3)cnc2s1,17.5% (inactive),–
Cc1ccc(CNC(=O)CSC2=Nc3ccccc3C3=NC(C)C(=O)N23)cc1 (stereo unspecified),17.6% (inactive),–
CCN(CC(=O)Nc1ccc(Cl)c(S(=O)(=O)N(C)C)c1)Cc1nc2ccccc2c(=O)[nH]1,–,31.6 µM (active)
COC(=O)[C@]12C[C@H](CC(=O)NCCc3ccccc3OC)C(=O)N(Cc3ccco3)C1=C[C@H](C(C)C)O[C@@H]2C1CC1,40.9% (inactive),–
O=C(Nc1cc(C(F)(F)F)ccc1Cl)c1cc2nc(-c3ccc4c(c3)OCO4)cc(C(F)(F)F)n2n1,10.3% (inactive),–
Cc1ccc(-n2ncc(C(=O)N(C)Cc3ccccc3)c2-n2cccc2)cc1,37.3% (inactive),–
Cc1ccc(Cl)cc1-n1ncc2c(N3CCC(C(N)=O)CC3)ncnc21,-6.61% (inactive),–
Cc1ccc2[nH]c(=O)c(CN(CC3COCCO3)C(=O)Nc3ccccc3C)cc2c1 (stereo unspecified),-6.95% (inactive),–
CCC1CCCCN1C(=O)Cn1c(=O)n(CCCCCC(=O)NCc2ccccc2)c(=O)c2sccc21 (stereo unspecified),6.98% (inactive),–
COc1cccc(CNC(=O)CSc2c3c(nc4cc(Cl)ccc24)CCCC3)c1,-8.26% (inactive),–
Cc1cccc(-n2ncc(C(=O)N3CCc4ccccc4C3)c2C2CCN(C(=O)OC(C)(C)C)CC2)c1,-8.68% (inactive),–
Cc1cccc(NC(=O)N(Cc2cc3cc(C)cc(C)c3[nH]c2=O)CC2COCCO2)c1 (stereo unspecified),–,35.5 µM (active)
COc1ccc(NC(=O)C2=CC(c3ccc(OC)c(OC)c3)=NS(=O)(=O)N2C)cc1,–,31.6 µM (active)
Cc1ccccc1C(=O)Nc1nnc(S(=O)(=O)N(C)c2ccc(Cl)cc2)s1,-9.93% (inactive),–
Cc1ccc(C)c(N2CCN(CCCNC(=O)Nc3ccc(Cl)cc3)CC2)c1,20.1% (inactive),–
Cc1ccc(NC(=O)C2CCN(S(=O)(=O)c3cc(-c4noc(C)n4)ccc3C)CC2)c(C)c1,13.4% (inactive),–
CC(C)S(=O)(=O)c1oc(-c2ccc(F)cc2)nc1S(=O)(=O)c1ccc(F)cc1,-15.6% (inactive),–
CCCn1c(C)cc(/C=C(\C#N)C(=O)OCC(=O)Nc2cc(OC)c(OC)c(OC)c2)c1C,23.6% (inactive),–

SMILES,growth rescue (activation),Potency
CCOc1ccccc1N(CC)C(=O)Nc1cn(C)c(=O)c2ccccc12,13.2% (inactive),–
COc1cccc(OC)c1OCCN1CCN(C(=O)c2ccco2)CC1,-15.5% (inactive),–
C#CCOCCOCCOCCNc1nc(N2CCN(C(=O)C([C@@H](C)O)n3cc([C@@H](N)CCCCN)nn3)CC2)nc(N2CCN(C(=O)[C@H](CCCCN)n3cc(CN)nn3)CC2)n1 (stereo partly specified),1.02% (inactive),–
Cc1c(Cl)cccc1NC(=O)C(=O)NCCc1csc2nc(-c3ccccc3F)nn12,22.4% (inactive),–
COc1ccc(OCCCn2c(C)nc3cc(C)c(C)cc32)cc1,25.3% (inactive),–
O=C(COc1ccccc1Cl)Nc1ccc2nc(SCC(=O)N3CCCC3)sc2c1,12.6% (inactive),–
Cc1cccc(Cn2c(SCc3ccc(C(=O)N4CCC(C)CC4)cc3)nc3ccncc32)c1,22.7% (inactive),–
Cc1cccc(NC(=O)C2CCCN2S(=O)(=O)c2cccc3nsnc23)c1C (stereo unspecified),18.3% (inactive),–
COc1ccccc1-c1cc2nc(NCc3cccc(Cl)c3)ccn2n1,33.9% (inactive),–
Cc1cccc(NC(=O)CSc2nnc(CNC(=O)c3cccc(C)c3)n2-c2ccccc2)c1,8.61% (inactive),–
Cc1ccc(NC(=O)CSc2nc3c([nH]c4ccccc43)c(=O)n2-c2ccccc2)c(C)c1,13.6% (inactive),–
Cc1nn(C(C)C(=O)Nc2ccc(C(C)C)cc2)c(=O)c2c1sc1ccccc12 (stereo unspecified),-11.1% (inactive),–
O=C(CN1CCOCC1)Nc1ccccc1,–,25.1 µM (active)
Fc1ccc(Nc2nc(SCc3ccccc3Cl)nc3ccccc23)cc1,-4.05% (inactive),–
Cc1ccc(Cl)cc1NC(=O)CCC(=O)N1CC(C)Sc2ccccc21 (stereo unspecified),43.6% (inactive),–
CCCCCN(C(=O)CCC(=O)OCC(=O)NCc1ccc(OC)cc1)c1c(N)n(CCCC)c(=O)[nH]c1=O,40.8% (inactive),–
COc1ccc(C2=NN(C(=O)CSc3nc(=O)n4ccc(C)cc4n3)C(c3ccc(C)cc3)C2)cc1 (stereo unspecified),-24.8% (inactive),–
COc1ccc(OC)c(-n2nnc(-c3nc(-c4cc(OC)c(OC)c(OC)c4)no3)c2C)c1,18.3% (inactive),–
CN(C)S(=O)(=O)c1cccc(NC(=O)COc2ccc3ccccc3c2)c1,–,22.4 µM (active)
CCc1cc2c(cc3c(=O)n(CC(=O)NCCc4ccc(OC)c(OC)c4)ncn32)s1,0.833% (inactive),–
Cc1c(NC(=O)Cc2ccccc2)cccc1-c1nc2cccnc2s1,24% (inactive),–

SMILES,growth rescue (activation),Potency
CCN(CC)S(=O)(=O)c1ccc2c(c1)N(CC(=O)NCC(C)c1ccccc1)C(=O)CO2 (stereo unspecified),14.3% (inactive),–
N#C/C(=C\c1cccc(F)c1)c1nc(-c2cc3c(ccc4ccccc43)oc2=O)cs1,-1.96% (inactive),–
O=C(CN1CCOCC1)Nc1c2c(nc3c1CCC3)CCC2,-15.7% (inactive),–
CCN(C(=O)COC(=O)CCOc1cccc(C)c1)c1c(N)n(Cc2ccccc2)c(=O)[nH]c1=O,8.57% (inactive),–
CCN(CCCNC(=O)c1cc2c(=O)n(CC)c3ccccc3c2s1)Cc1ccccc1,6.37% (inactive),–
COC(=O)[C@]12C[C@H](CC(=O)NCc3cccc4ccccc34)C(=O)N(CCc3ccc(OC)c(OC)c3)C1=C[C@H](C1CCCC1)O[C@@H]2C,–,12.6 µM (active)
O=C1N[C@@H](c2ccccc2)COC(=O)[C@H](Cc2ccc(F)cc2)C/C=C\C[C@@H]1CC(=O)N(CCO)Cc1ccccc1,–,22.4 µM (active)
NS(=O)(=O)c1ccc(CCNC(=O)CCCCCn2c(=O)[nH]c3ccccc3c2=O)cc1,8.38% (inactive),–
Cc1ccc(NC(=O)CSc2nc3ccccc3c3nc(CCn4cncc4C)nn23)cc1F,20.8% (inactive),–
COc1cc(OC)c(NC(=O)c2cc(S(=O)(=O)N3CCCC3)cn2C)cc1Cl,–,inactive
COc1ccccc1CNC(=O)Cn1nc(C)c2nn(-c3ccc(Cl)cc3)c(C)c2c1=O,43.3% (inactive),–
O=C(NCc1ccccc1)c1cccc(NC(=O)N2CCSc3ncccc32)c1,-8.13% (inactive),–
CCN(Cc1ccccc1)S(=O)(=O)c1ccc2c(c1)CCCN2C(C)=O,17.6% (inactive),–
O=C(c1ccc(C(F)(F)F)cc1)N1CCC(c2nc(-c3ccc(S(=O)(=O)N4CCCC4)cc3)no2)CC1,6.21% (inactive),–
COc1ccc(CCNC(=O)c2ccc3c(c2)sc2nc(-c4ccc(C)cc4)cn23)cc1OC,5.69% (inactive),–
CCOC(=O)N1CCC(NC(=O)c2cnn(-c3cccc(C)c3)c2C2CCN(C(=O)OC(C)(C)C)CC2)CC1,18.5% (inactive),–
COc1cccc(OCCn2c(-c3ccc(Br)cc3)nc3ccccc3c2=O)c1,-5.51% (inactive),–
COc1ccc(NC(=O)NC(C)c2c(-n3cccc3)sc(C)c2C)cc1OC (stereo unspecified),42.7% (inactive),–
Cc1ccc(N2C(=O)C3N=NN(CC(=O)N4N=C(c5cccc6ccccc56)CC4c4ccccc4)C3C2=O)cc1 (stereo unspecified),–,14.1 µM (active)
Cc1ccc2[nH]c(=O)c(CN(CCCN(C)C)C(=O)Nc3cccc(Cl)c3)cc2c1,19.3% (inactive),–
CCN1C(=O)[C@H]2[C@@H](c3ccc(SC4CCCCC4)c(OC)c3)N[C@@](Cc3ccccc3)(C(=O)OC)[C@H]2C1=O,26.7% (inactive),–

SMILES,growth rescue (activation),Potency
O=C(CCS(=O)(=O)c1cc(Br)cc2c1N(C(=O)C1CC1)CC2)Nc1ccc(Br)cc1F,-0.121% (inactive),–
Cc1ccc(Cl)cc1N(C)C(=O)Cn1nc(Cc2cccnc2)c2ccccc2c1=O,14.5% (inactive),–
Cc1ccc(NC(=O)c2nc(S(=O)(=O)Cc3cccc(C)c3)ncc2Cl)cc1,-17.7% (inactive),–
CC(NC(=O)c1cc(Sc2ccc(F)cc2F)nc2ccccc12)c1ccccc1 (stereo unspecified),23.4% (inactive),–
C#CCOCCOCCOCCNc1nc(N2CCN(C(=O)[C@H](CCC(=O)O)n3cc(C(N)CO)nn3)CC2)nc(N2CCN(C(=O)[C@H](Cc3ccc(O)cc3)n3cc(C(N)[C@H](C)CC)nn3)CC2)n1 (stereo partly specified),11.9% (inactive),–
CCOc1cccc2sc(N3CCN(C(=O)C4CC4)CC3)nc12,4.39% (inactive),–
CCOC(=O)C1=C(C)NC(SC)=NC1c1ccccc1 (stereo unspecified),25.4% (inactive),–
COc1ccc(N2CCN(S(=O)(=O)c3ccc4c(c3)NC(=O)C(C)C(=O)N4)CC2)cc1 (stereo unspecified),5.53% (inactive),–
Cc1c(Cl)cccc1NC(=O)Cn1cc(C(=O)c2cccs2)c2ccccc21,-1.82% (inactive),–
CCOc1ccc(C(=O)Nc2ccc3nc4c(c(Nc5ccccc5OC)c3c2)CCCC4)cc1,36.6% (inactive),–
COc1ccccc1NC(=O)c1sc2nc(C)c(C(=O)Nc3ccc(Cl)cc3)c(-c3ccc(Br)cc3)c2c1N,31% (inactive),–
CCOc1cc(C2C(C(=O)c3ccco3)=C(O)C(=O)N2Cc2ccccc2)ccc1O (stereo unspecified),11% (inactive),–
Cc1ccc(Cl)cc1N(C)C(=O)C1CCCN(c2ncnc3onc(-c4ccc(F)cc4)c23)C1 (stereo unspecified),5.26% (inactive),–
CN(Cc1ccccc1)C(=O)CCS(=O)(=O)c1cc(Br)cc2c1N(C(=O)C1CC1)CC2,43.2% (inactive),–
CCOC(=O)c1c(NC(C)=O)c2c3c(sc2n1Cc1c(C)cc(C)cc1C)CCCC3,32.1% (inactive),–
CN(C)S(=O)(=O)c1cccc(NC(=O)COC(=O)C2(c3ccccc3F)CCCC2)c1,19.5% (inactive),–
COc1ccc(OC)c(-c2csc(-c3c(N)c(C(=O)c4ccccc4)n4ccccc34)n2)c1,14.2% (inactive),–
O=C(Nc1ccccc1F)C(c1ccccc1)N1Cc2ccccc2C1=O (stereo unspecified),4.93% (inactive),–
